Experimental findings from PubChem BioAssay AID2013 (Sanford-Burnham Center for Chemical Genomics, 2009) are described below.

Structures are written as SMILES. Several values for one entry are separate records, joined by “and”; a condition that tells them apart may be missing. Equal values may be shown once. About 370 (0.13%) of roughly 290,000 compounds were called active. What follows is part of a selection rich in actives, with near analogues and random picks from the rest. Potency and affinity values are given separately. A number with no mark means an inactive call.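 How the source made its calls: active means spots per cell inhibited over 60%, with over 100 cells counted and total cytoplasm intensity under 500,000; inconclusive means wells with under 100 cells, flagged as likely toxic; inactive means the rest.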

In this assay the target is G-protein coupled receptor 55 (Homo sapiens) (UniProt Q9Y2T6). The assay can be described thus: inhibition of LPI-stimulated GPR55 beta-arrestin translocation – imaging, U2OS, beta-arrestin-GFP, LPI agonist, primary screen (AID 2013).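 Further: U2OS cells stably carrying GPR55 and arrestin-GFP stimulated by 5 µM LPI near EC80; imaged beta-arrestin-GFP aggregate spots per cell after agonist stimulation; plate controls were LPI-stimulated DMSO wells for no effect and DMSO wells without LPI for full effect.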 The following applies: LPI antagonism, at 10 µM, stronger effect = higher value.
G-protein coupled receptor 55 (Homo sapiens), sequence (Q9Y2T6 whole entry, looked up): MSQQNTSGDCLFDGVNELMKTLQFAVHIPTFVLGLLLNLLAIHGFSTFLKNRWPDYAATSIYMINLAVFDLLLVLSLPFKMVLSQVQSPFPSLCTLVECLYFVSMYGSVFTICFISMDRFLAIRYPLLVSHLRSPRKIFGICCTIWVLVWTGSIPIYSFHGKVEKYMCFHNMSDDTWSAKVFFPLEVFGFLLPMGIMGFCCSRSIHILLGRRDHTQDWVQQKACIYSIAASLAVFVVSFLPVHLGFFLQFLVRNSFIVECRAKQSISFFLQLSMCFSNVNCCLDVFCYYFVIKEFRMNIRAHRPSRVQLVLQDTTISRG
Turning to `O=C(O)c1ccc(/C=N/NC(=O)c2cc(-c3ccc4c5c(cccc35)CC4)n[nH]2)cc1`, the inhibition (usually the change of the read-out against control, counted positive when it falls) was 4%. For `COc1ccc(S(=O)(=O)CC(=O)c2cc3cccc(C)c3oc2=O)cc1` the value was -0.3%; for `COc1cccc(NC(=O)c2cccc(C(=O)Nc3cccc(OC)c3)c2)c1`, -0.6%; for `Cc1ccc(NC2(C(F)(F)F)N=C(c3ccccc3)NC2=O)nc1` (configuration not stated), 87% (active). To `COC(=O)c1cc2c(=O)n3cccc(C)c3nc2n(Cc2cccnc2)c1=N` belongs -5.2%. For `COc1ccc(Br)cc1S(=O)(=O)n1ccnc1` the value was 3.5%; for `CCOC(=O)c1c(NC(=O)c2cccnc2)sc(C)c1C`, -12.1%. For `c1ccc2c(-c3ccncc3)c[nH]c2c1`, the inhibition is -22.9%. For `O=C(NCCc1ccc(Cl)cc1)c1cc2ccccn2n1`, the inhibition is 6.6%. To `CSc1ccccc1C(=O)NCc1cccnc1` belongs -2.4%; to `CCOc1ccc2oc(C(=O)NCC(C)(C)CN(C)C)c(C)c2c1`, 13%; to `Cc1cc(NC(=O)CN(C)S(=O)(=O)c2cnc[nH]2)ccc1Br`, 0.7%. On to `COc1ccccc1C(c1nnnn1Cc1ccco1)N1CCN(c2cccc(C)c2C)CC1` (configuration not stated), for which the inhibition is 15.4%. To `CC(C)(C)c1nn(-c2ccccc2)c2[nH]c(=O)c(CNc3ccc4c(c3)OCCO4)cc12` belongs 16.1%. Regarding `CC(C)Sc1cc(N2CCCC2)nc(-c2ccccc2Cl)n1`, the inhibition was 7.8%.

Turning to `O=C(Nc1ccc(F)cc1)c1ccccc1Oc1ccc(C(F)(F)F)cc1[N+](=O)[O-]`, the inhibition is 24.3%. For `O=[N+]([O-])c1ccc(N/N=C2\CC3CC=CC23)cc1` (configuration not stated) the value was -7.7%.

With `COc1ccc(-c2sc(Nc3ccccc3)n[n+]2C)c(C)c1C`, the inhibition was -7%. For `CCCc1ccc(Oc2c(-c3ccc(O)c(C)c3O)n[nH]c2C)cc1`, the inhibition is 1%. For `N#Cc1c(N)nc2c(c1-c1ccccc1)CCC2` the value was -2.3%.

As to `CC[C@H](C)[C@@H](NC(=O)O[C@@H]1C(=O)c2cc(Br)ccc2O[C@H]1c1ccc2c(c1)OCO2)C(=O)OC`, the inhibition was -3.7%.

For the compound `O=[N+]([O-])c1ccc(N/N=C\c2cccn2-c2ccccc2)nc1`, the inhibition is 89.6% (active). Turning to `Cc1ccc(NS(=O)(=O)c2cccc(C(=O)O)c2)cc1S(=O)(=O)N1CCCCC1`, the inhibition is 5.9%. For `COc1ccc2c(c1)[nH]c1c(N3CCSCC3)ncnc12` the value was -7.3%.

As for `C=CCNC(=O)c1cc2c(=O)n3cc(C)ccc3nc2nc1NCC1CCCO1` (configuration not stated), the inhibition is 93.3% (active). For `CCOC(=O)c1c(N)sc(N)c1C(=O)OCC` the value was 6.2%; for `Cc1ccc(-c2ccc(/C=C3\SC(N4CCOCC4)=NC3=O)o2)cc1`, 16.2%. For `COc1ccc(-c2cn[nH]c2-c2ccc(OCC(=O)NN)cc2O)cc1OC` the value was -2.6%; for `CC/C(=N/N=C(\CC)c1ccccc1)c1ccccc1`, 20.4%; for `Nc1cc(=O)[nH]c(SC/C=C/c2ccccc2)n1`, -21.6%.

For `CCCCCn1c(=O)[nH]c2cc(C(=O)NCc3ccc4c(c3)OCO4)ccc2c1=O`, the inhibition is 31.9%. As to `Cc1nc(-c2ccc(Cl)cc2)sc1C1(C)CC(c2cccc(Cl)c2)=NO1` (configuration not stated), the inhibition is 2.4%. Regarding `CCc1ccc(CN2CCCC(C(=O)N3CCCCC3)C2)cc1` (configuration not stated), the inhibition was 12%. For the compound `CC(=O)C1=C(C)NC(SCC(=O)c2ccc(C)cc2)=C(C#N)C1c1ccco1` (configuration not stated), the inhibition is 82.9% (active). For `Cc1cc(C)n(/C(=C\N(C)C)C(=O)c2ccc(Cl)cc2)n1` the value was 6.9%. Turning to `CCN(CC)CCNC(=O)c1cc2c(s1)-c1ccccc1SC2`, the inhibition is 15.9%. Regarding `O=C(NC1CCN(Cc2ccc(F)cc2)CC1)c1ccccc1`, the inhibition was 6.4%. For `O=C(CSc1nnc(C2CCCCC2)n1Cc1ccccc1)NCc1ccco1` the value was -1.4%; for `CC(=O)Nc1ccc(S(=O)(=O)NCC(=O)OCC(=O)N2CCc3ccccc32)cc1`, -1.9%; for `CCCNC(=O)c1nnsc1Sc1ccc(Cl)cc1`, -10.7%. As to `CNC(=S)NN(c1ccccc1)c1ccccc1`, the inhibition was 5.4%. On to `O=C(Nc1ccnn1C1CCN(Cc2cc3ccccc3[nH]2)CC1)C1CCOC1` (configuration not stated), for which the inhibition is 1.9%. Regarding `O=C(c1cccc(Oc2ccc([N+](=O)[O-])cc2Cl)c1)N1CCOCC1`, the inhibition was -4.4%. `O=C(O)CN=C(NS(=O)(=O)c1ccccc1)c1ccccc1`: the inhibition was 3.6%. For the compound `O=C(COC(=O)C1CC2C=CC1C2)Nc1cccc(S(=O)(=O)N2CCOCC2)c1` (configuration not stated), the inhibition was -10.4%. To `C/C=C(\C)C(=O)N1CC2(CC(c3cccc(NC(=O)COc4ccc(Cl)cc4)c3)=NO2)C[C@@H]1C(N)=O` (some centres not stated) belongs -0.1%; to `COc1ccc(/C=N/NC(=O)c2cc(C34CC5CC(CC(C5)C3)C4)[nH]n2)cc1O`, 49.4%. To `COc1cc2nc(SCC(N)=O)n(CCC3=CCCCC3)c(=O)c2cc1OC` belongs -6.5%; to `N#Cc1c(N)nc2c(c1-c1cccc(O)c1)CCCCCC2`, 76% (active); to `CC(C)(C)c1ccc(CN2C3=NCCCN3c3ccccc32)cc1`, 29.1%. For `c1ccc(-c2ccc(-c3nccc4ccccc34)[nH]2)cc1` the value was 36%.

Regarding `Cc1cc(C(=O)NCC(=O)O)c(C)o1`, the inhibition is 2.3%. In the case of `CC(=O)N/C(=N/c1nc(C)cc(C)n1)Nc1ccc(NC(C)=O)cc1`, the inhibition was -4.3%.

Regarding `OC(CN1CCN(Cc2ccccc2)CC1)Cn1c2ccccc2c2ccccc21` (configuration not stated), the inhibition is 36.2%. To `COc1cc(C2C(C#N)=C(N)Oc3c2c(-c2ccccc2)nn3-c2ccccc2)cc(OC)c1OC` (configuration not stated) belongs -13.1%. As to `Cc1nc(SCC(=O)c2cc3ccccc3oc2=O)c(C#N)c(-c2ccccc2)c1C(=O)Nc1ccccc1`, the inhibition was 3.8%. To `CCCCC1(CC(=O)OCC)C(=O)N(c2ccccc2)N(c2ccccc2)C1=O` belongs 17.5%. To `COc1ccc(Cl)cc1-n1c(C)cc(C=O)c1C` belongs -3.7%; to `COCCCNC(=O)c1ccc([N+](=O)[O-])c(Cl)c1`, 2.9%.

As to `N#C/C(=C\c1ccc(N2CCOCC2)o1)C(=O)N1CCOCC1`, the inhibition is 100% (active). For `NS(=O)(=O)c1ccc(NC(=S)Nc2ccc(C(=O)N3CCCCC3)cc2)cc1`, the inhibition was 0.7%. For `CC(NCC(O)COCc1ccc(Cl)cc1)c1ccccc1` (configuration not stated) the value was 0.4%; for `Cc1ccc(-c2cc(C(=O)Nc3ccc(S(=O)(=O)Nc4onc(C)c4C)cc3)c3ccccc3n2)cc1`, -14.3%. For `CCn1c(SCC(N)=O)nc2c(c1=O)C1(CCCC1)Cc1ccccc1-2` the value was 1.3%. For `NS(=O)(=O)c1ccc(NC(=O)C(Sc2ccccc2)c2ccccc2)cc1` (configuration not stated) the value was 12.2%; for `CC(O)CNc1cnccn1` (configuration not stated), 14.2%. As for `Cn1c(NC(=O)c2cc(-c3ccc4c(c3)OCO4)nc3ccccc23)cc(=O)n(C)c1=O`, the inhibition is 9.3%. For `CCc1noc(C)c1C(=O)N1CC(C)OC(C)C1` (configuration not stated) the value was 22%.

Regarding `O=C(c1ccc(O)cc1)c1ccc(C(=O)c2ccc(O)cc2)cc1`, the inhibition is 9.7% and -6%. For `COc1ccc(C)cc1NS(=O)(=O)c1cn(C)nc1C` the value was 3.9%. For `COc1ccc2oc(C(=O)OCC(=O)NC(C)c3ccccc3)c(C)c2c1` (configuration not stated) the value was -1.9%. For `Cc1nnc(-c2cccc(Br)c2)c2cn(-c3cccc(Br)c3)nc12`, the inhibition is 1.6%. For `COc1ccc(CCNC(=O)C/C(C)=N/NC(=O)c2ccc([N+](=O)[O-])cc2Cl)cc1OC` the value was 5.9%. For `Nc1c2c(nn1-c1ccc(F)cc1)CSC2` the value was -2.1%. To `O=C(c1ccco1)N1N=C(c2cccs2)CC1c1ccccc1O` (configuration not stated) belongs 39.4%; to `COc1ccc(NC(=O)CN2CCN(C3c4ccccc4-c4ccccc43)CC2)cc1`, 9.6%. Take `O=C(N/N=C/c1ccc(OC(=O)c2ccccc2Cl)cc1)c1cc(O)cc(O)c1`: the inhibition was 4.4%. Turning to `COC(=O)c1c(C(C)=O)c(C)n(C)c1C`, the inhibition is 9.9%. To `Cc1cc(NC(=O)C2C3C(=O)N(Cc4ccc(Cl)cc4)C(C(=O)NC4CCCCC4)C34C=CC2(C)O4)no1` (configuration not stated) belongs 9.6%. For `O=c1[nH]c(Cc2ccccc2)nc2scc(-c3ccccc3)c12` the value was -0.4%; for `CC(C)(C)c1ccc(-c2c(C(=O)O)c(C(=O)O)c3n2CSC3)cc1`, -9.4%; for `CCc1cc2c(=O)c(-c3ccc4c(c3)OCCO4)coc2cc1OS(C)(=O)=O`, 8%. For `NC(=O)c1sc2nnc(-c3ccccc3)c(-c3ccccc3)c2c1N` the value was 21.8%. For `c1ccc(CN2CCC(Nc3nc(-c4cccnc4)nc4ccccc34)CC2)cc1`, the inhibition was 21.2%. Take `CCn1ncc(C(=O)Nc2cccc(Cl)c2)c1C`: the inhibition was 3.9%. For `COc1ccc(NC(=O)/C(Cl)=C(/Cl)S(=O)(=O)Cc2ccc(C)cc2)cn1` the value was -0.1%.

For the compound `Cc1[nH]c2ccccc2c1[C@H]1[C@@H](CC#N)C1(C)C`, the inhibition was 30.6%. To `O=C(N1CCCCC1)C1(c2ccccc2)CCCCC1` belongs 4.3%; to `Cc1c(NC(=O)CN2C(=O)NC(CCc3ccccc3)C2=O)c(=O)n(-c2ccccc2)n1C` (configuration not stated), 13.9%. In the case of `CC(C(=O)Nc1ccc(S(=O)(=O)N2CCOCC2)cc1)N(c1ccccc1)S(C)(=O)=O` (configuration not stated), the inhibition is 2.6%. For `COc1ccc(N2CCN(S(=O)(=O)c3ccc(Cl)s3)CC2)cc1` the value was -2%; for `O=C(N1CCC(n2nc(-c3ccccc3)oc2=O)CC1)C1(c2ccccc2)CC1`, -6.7%.
